Hits are enriched below; roughly 5.5% of the tested compounds scored in any of these assays.
Gal4-VP16 FLuc – VP16 counterscreen qHTS for inhibitors of ROR gamma transcriptional activity; Drosophila S2 Gal4-VP16 UAS-luciferase, luminescence, 20 h; Potency, µM (highest dose often 53.6 µM), inactives show top-dose activity, negative = inhibition, usual class: inhibitors; 310,000 tested, 3.5% active;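 also: Gal4-VP16 expression switched on by copper sulfate through the metallothionein promoter; potency is read from the fitted curve at half-maximal effect; % is scaled to controls: 0 for no effect and ±100 for the full control effect; nearly all actives have a fitted effect of over 50% in size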
MBNL1 CUG block – qHTS Assay for Inhibitors of MBNL1-poly(CUG) RNA binding; Muscleblind-like protein 1 (Homo sapiens), Q9NR56; TR-FRET MBNL1-His/biotin-(CUG)12 binding, 665/545 ratio; Potency, µM (doses to about 57.5 µM), inactives show top-dose activity change, negative = inhibition, usual class: inhibitors; 280,000 tested, 0.036% active; active = well fitted inhibition curve with a large enough effect in the signal ratio, with a control signal flat, not every such curve was filed as active; inconclusive = small, poorly fitted or top-dose-only effect, or effect the other way, or a change in a side signal; inactive = no such curve, though single readings can be large or run the other way; the % refers to the signal ratio; also: potency is read from the fitted curve at half-maximal effect; % is scaled to controls: 0 for no effect and ±100 for the full control effect
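Ratiometric TR-FRET (665 over 545 nm, excitation 340 nm) tracks disruption of MBNL1-His/biotin-(CUG)12 complex after 60 min at room temperature, with compounds at 92 nM to 58 uM final.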
CtBP-E1A inh – qHTS Assay for Inhibitors of the CtBP/E1A Interaction. 340,000 tested, 0.49% active. AlphaScreen GST-E1A/His-CtBP binding, 1536-well; hits give low values. AID 651724, 2012. CtBP / adenovirus E1A interaction (AlphaScreen). activity change, % (no concentration beside the values); in the data active = activity change below about -65%; inconclusive = mostly about -30% to -63%; also: % is scaled to controls: 0 for no effect and ±100 for the full control effect
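Steps: dispense buffer (Tris pH 8.0, NaCl 300 mM, TCEP 1 mM, BSA, Tween 20); add 5X protein mix (GST-E1A, His-CtBP, 125 nM each); pin 23 nL compound; 2 h at 37 °C, dark; add 5X beads (50 ug/mL); 1 h; read.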
RORgamma inh – qHTS for inhibitors of ROR gamma transcriptional activity. Drosophila S2 Gal4-RORgamma UAS-luciferase reporter, 20 h. Potency, µM (highest dose often 53.6 µM), for the others: at the highest dose activity change, negative = inhibition, hits mostly inhibitors. 310,000 tested, 5.4% active. AID 2551, 2010; also: potency is read from the fitted curve at half-maximal effect; % is scaled to controls: 0 for no effect and ±100 for the full control effect; nearly all actives have a fitted effect of over 60% in size
Target sequence (P51450 whole entry, looked up, the tested form may be a part): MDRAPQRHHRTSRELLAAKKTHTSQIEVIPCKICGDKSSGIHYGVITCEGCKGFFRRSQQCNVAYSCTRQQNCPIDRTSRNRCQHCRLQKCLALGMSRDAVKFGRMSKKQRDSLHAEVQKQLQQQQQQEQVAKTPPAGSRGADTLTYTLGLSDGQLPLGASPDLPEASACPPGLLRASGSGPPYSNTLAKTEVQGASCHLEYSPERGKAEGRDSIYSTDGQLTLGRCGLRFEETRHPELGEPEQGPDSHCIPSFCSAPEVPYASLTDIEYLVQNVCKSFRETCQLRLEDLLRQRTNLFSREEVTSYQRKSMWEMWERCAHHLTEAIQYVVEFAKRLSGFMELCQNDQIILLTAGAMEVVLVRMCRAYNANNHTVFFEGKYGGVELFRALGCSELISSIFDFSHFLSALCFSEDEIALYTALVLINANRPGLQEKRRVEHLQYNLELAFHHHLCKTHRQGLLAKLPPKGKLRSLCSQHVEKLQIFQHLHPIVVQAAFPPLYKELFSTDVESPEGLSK
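Schneider cells (Drosophila), stable Gal4 DBD–ROR gamma + UAS-luc; 1 hr cmpd preincubation; Cu2+ induction 700 uM final; 20 hr ambient; luminescence.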
Six1-Eya2 blk – qHTS Assay for Inhibitors of the Six1/Eya2 Interaction. activity change, % (test concentration not listed). AlphaScreen GST-Six1/His-Eya2 binding, biochemical; hits give low values. Homeobox protein SIX1 (Homo sapiens) + Protein phosphatase EYA2 (Homo sapiens), …. 360,000 tested, 0.56% active; in the data active = activity change below about -65%; inconclusive = mostly about -30% to -63%; also: % is scaled to controls: 0 for no effect and ±100 for the full control effect
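Compounds are tested against tagged Six1 and Eya2 proteins bridged by glutathione donor and nickel acceptor beads; after a one-hour incubation at 37 °C without light, AlphaScreen emission is recorded.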
CBFb-RUNX1 inh – qHTS Assay for Compounds Blocking the Interaction Between CBF-beta and RUNX1 for the Treatment of Acute Myeloid Leukemia | Potency, µM (titrated, usually from 59.8 µM), without a hit: at the highest dose activity, negative = inhibition, usual class: inhibitors | AID 1477, 2009 | AlphaScreen CBFb-His/RUNX1-biotin binding, biochemical | 230,000 tested, under 10 active | Runt-related transcription factor 1 (Homo sapiens) + Core-binding factor subunit beta …; also: % of control where 0% means no effect
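Proteins preincubated together for 20 min at RT before compound addition; 15 min later, nickel and streptavidin beads were added and left 90 min prior to AlphaScreen measurement.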
An asterisk follows results filed as active. Unless noted, calls follow the shape of the dose curve; as a rule, active = well fitted curve in the direction sought with a large enough effect; inconclusive = small, poorly fitted or top-dose-only effect, or another doubt; inactive = no such curve, though single readings can be large; an effect the other way counts as inactive or inconclusive.

Screening C=C(C)CN(Cc1ccccc1)C(=S)Nc1ccccc1 returned Gal4-VP16 FLuc inconclusive, MBNL1 CUG block -7%, CtBP-E1A inh 4, RORgamma inh inconclusive and Six1-Eya2 blk -7.
Screening CCOC(=O)c1c(C)c(C(=O)Nc2ccc3c(c2)OCO3)c(C)n1C returned Gal4-VP16 FLuc 3%, MBNL1 CUG block -6%, CtBP-E1A inh -18, RORgamma inh inconclusive, Six1-Eya2 blk -19 and CBFb-RUNX1 inh 1%.
For O=C(NCCN1CCOCC1)c1cc(Cl)ccc1Cl the results were Gal4-VP16 FLuc 1%, MBNL1 CUG block -8%, CtBP-E1A inh -1, RORgamma inh 4% and Six1-Eya2 blk 5.
`Cc1ccccc1NC(=O)C1CCN(C(=O)N2CCOc3ccccc32)CC1` gave Gal4-VP16 FLuc -7%, MBNL1 CUG block -1%, CtBP-E1A inh 6, RORgamma inh -10% and Six1-Eya2 blk -1.
`Cc1cc(Br)cc(/C=N/NC(=O)c2ccc3c(c2)OCO3)c1O` gave Gal4-VP16 FLuc 3.5µM*, MBNL1 CUG block 69%, RORgamma inh 2.5µM* and Six1-Eya2 blk 0.
For COc1cc(C2Nc3ccccc3NC3=C2C(=O)CC(C)(C)C3)cc(OC)c1OC(C)=O (stereo unspecified) the results were Gal4-VP16 FLuc -1%, MBNL1 CUG block 6%, CtBP-E1A inh 5, RORgamma inh 5% and Six1-Eya2 blk 6.
`Cc1ccc(C(=O)N/N=C2\CCSC2)cc1[N+](=O)[O-]` gave Gal4-VP16 FLuc inconclusive, MBNL1 CUG block 28%, CtBP-E1A inh -3, RORgamma inh 10µM*, Six1-Eya2 blk -3 and CBFb-RUNX1 inh -3%.
For O=C(c1ccccc1O)N1N=C(C(F)(F)F)CC1(O)c1ccc([N+](=O)[O-])cc1 (stereo unspecified) the results were Gal4-VP16 FLuc 10µM*, MBNL1 CUG block inconclusive, RORgamma inh 11µM* and Six1-Eya2 blk -3.
`COCCCn1c(=S)[nH]c2c(sc3ccccc32)c1=O` gave Gal4-VP16 FLuc inconclusive, MBNL1 CUG block 37%, CtBP-E1A inh -2, RORgamma inh 1.3µM*, Six1-Eya2 blk -4 and CBFb-RUNX1 inh -21%.
For Clc1ccc(-c2nc3ccccn3c2CN2CCCCC2)cc1 the results were Gal4-VP16 FLuc -5%, RORgamma inh 18µM*, Six1-Eya2 blk -2 and CBFb-RUNX1 inh 16%.
Screening O=C(CCC(=O)NNC(=S)Nc1ccccc1)NCc1ccccc1 returned Gal4-VP16 FLuc inconclusive, MBNL1 CUG block 3%, CtBP-E1A inh 1, RORgamma inh 10µM*, Six1-Eya2 blk 4 and CBFb-RUNX1 inh 1%.
Screening O=C1C=CC(=O)N1CCCCCCN1C(=O)C=CC1=O returned Gal4-VP16 FLuc 0.89µM*, MBNL1 CUG block inconclusive, CtBP-E1A inh -13, RORgamma inh 3.2µM*, Six1-Eya2 blk -15 and CBFb-RUNX1 inh -3%.
Screening C(=N\Nc1nc(Nc2ccccc2)nc(N2CCCCC2)n1)/c1ccco1 returned Gal4-VP16 FLuc 13µM*, MBNL1 CUG block 17%, RORgamma inh 2.2µM* and CBFb-RUNX1 inh -21%.
`O=C(O)COc1ccccc1/C=N/NC(=O)c1ccc2c(c1)OCCO2` gave Gal4-VP16 FLuc inconclusive, MBNL1 CUG block 8%, RORgamma inh inconclusive and Six1-Eya2 blk 11.
Screening Cc1onc(-c2ccccc2)c1C(=O)N/N=C/c1ccc([N+](=O)[O-])s1 returned Gal4-VP16 FLuc 11µM*, MBNL1 CUG block inconclusive, CtBP-E1A inh -2, RORgamma inh 11µM*, Six1-Eya2 blk -19 and CBFb-RUNX1 inh -10%.
CNCc1ccccc1Sc1cc(O)ccc1O was read as Gal4-VP16 FLuc inconclusive, MBNL1 CUG block 51%, CtBP-E1A inh -18, RORgamma inh 16µM*, Six1-Eya2 blk inconclusive and CBFb-RUNX1 inh inconclusive.
`Cc1cc(=O)oc2c(C)c(OCC(=O)N3CCN(c4cccc(Cl)c4)CC3)ccc12` gave Gal4-VP16 FLuc 4%, MBNL1 CUG block 3%, RORgamma inh -36% and Six1-Eya2 blk -13.
For CCOC(=O)c1sc(NC(=S)NC(=O)C23CC4CC(CC(C4)C2)C3)cc1C the results were Gal4-VP16 FLuc 10µM*, MBNL1 CUG block -3%, CtBP-E1A inh 9, RORgamma inh 6.3µM*, Six1-Eya2 blk 10 and CBFb-RUNX1 inh 1%.
Screening Cc1cccc2c1-c1sc(C(=O)Nc3nccs3)cc1CO2 returned Gal4-VP16 FLuc 5.6µM*, MBNL1 CUG block 94%, CtBP-E1A inh 0, RORgamma inh 4.5µM*, Six1-Eya2 blk 13 and CBFb-RUNX1 inh 12%.
Brc1ccc(-c2csc(N3CCCCCC3)n2)cc1 was read as Gal4-VP16 FLuc inconclusive, MBNL1 CUG block 0%, CtBP-E1A inh 15, RORgamma inh 11µM* and Six1-Eya2 blk 9.
Screening CN(C)c1ccc(/C=N/Nc2nc3ccccc3o2)cc1 returned Gal4-VP16 FLuc 11µM*, MBNL1 CUG block -7%, CtBP-E1A inh -1, RORgamma inh 6.3µM* and Six1-Eya2 blk -3.
`Cc1ccc(NC(=S)NCc2ccccc2)cc1C` gave CtBP-E1A inh -3 and Six1-Eya2 blk -2.
Screening COc1ccc(S(=O)(=O)Nc2ccc3c(c2)OCCO3)cc1Cl returned Gal4-VP16 FLuc inconclusive, MBNL1 CUG block -8%, CtBP-E1A inh -1, RORgamma inh inconclusive, Six1-Eya2 blk -4 and CBFb-RUNX1 inh 6%.
Screening CCOc1cc(C(=O)N(C)CC(=O)Nc2cccc(F)c2)ccc1OCC(=O)N1CCOCC1 returned CtBP-E1A inh -1 and Six1-Eya2 blk 2.
`COCc1nnc(NC(=O)c2cc(C(=O)OC)cc([N+](=O)[O-])c2)s1` gave Gal4-VP16 FLuc 4%, MBNL1 CUG block inconclusive, CtBP-E1A inh -1, RORgamma inh -31%, Six1-Eya2 blk 0 and CBFb-RUNX1 inh 6%.
